SARS PLP yeast: SARS-CoV PLP inhibition in yeast; 330,000 tested, 0.19% active; Potency, µM (titrated, usually from 32.9 µM), without a hit: at the top dose activity, positive = growth rescue, hits mostly activators; S. cerevisiae expressing SARS-CoV PLpro, growth rescue; AID 485353; calls by dose curve; note: potency is the fitted concentration of half-maximal effect; 0% is about no effect; nearly all actives have a fitted effect of over 55% in size
Pf growth 48h: P. falciparum growth inhibition at 48 hours (one generation); Potency, µM (titrated, usually from 28.7 µM), without a hit: at the top dose activity change, negative = inhibition, most hits filed as inhibitors; 310,000 tested, 5.9% active; P. falciparum luciferase growth in erythrocytes, 48 h; note: potency is the fitted concentration of half-maximal effect; % is set by controls: 0 for no effect and ±100 for the full control effect
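Luminescence readout; reporter = integrated firefly luciferase in P. falciparum. RBC culture at 2% hematocrit, 0.1% parasitemia final, 37 C/5% CO2; decreased signal taken as growth inhibition.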
Shiga inhibitor: Shiga toxin inhibition; Vero cells, Shiga toxin protein synthesis inhibition reporter; 290,000 tested, 9.2% active; inhibition, % at 38.7 µM; in the data active = inhibition mostly above about 28%, no sharp cut-off; inactive = mostly below about 43%; note: 0% is about no effect
Cycloheximide cs: counter-screen for Shiga toxin inhibitors: cycloheximide protein synthesis inhibition; cell reporter, cycloheximide protein synthesis inhibition counterscreen; max response, %; 300,000 tested, 12% active; in the data active = max response mostly above about 13%, no sharp cut-off; inactive = mostly below about 14%; note: read at 38.3 µM for the half of the compounds with a filed dose; 0% is about no effect
Pf growth 96h: inhibits malaria parasite growth, 96 h; P. falciparum luciferase reporter growth, 96 h; 320,000 tested, 6.9% active; Potency, µM (top dose mostly 28.7 µM), for inactives: at the top dose activity change, negative = inhibition, actives largely listed as inhibitors; AID 504834; note: potency is the fitted concentration of half-maximal effect; % is set by controls: 0 for no effect and ±100 for the full control effect
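Plates of compound plus infected erythrocytes (2% hematocrit, 0.05% parasitemia final) incubate 96 hours, 37 C, 5% CO2. Detection reagent added; reduced luminescence from the parasites' luciferase reporter flags inhibition.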
NS1 inh: influenza NS1 inhibition | Potency, µM (titrated, usually from 46.1 µM), without a hit: top-dose activity, positive = more growth | 270,000 tested, 0.4% active | AID 2326; calls by dose curve; note: potency is the fitted concentration of half-maximal effect; actives are rising curves; nearly all actives have a fitted effect of over 50% in size
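S. cerevisiae expressing influenza A NS1, grown in glucose, washed, then diluted 1:100 into pH 6.0 -URA galactose medium with 23 nl compound. Growth recovery read as OD600; NS1-free strain serves as control.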
The depositor's hits bear a star; i = inactive; ? = inconclusive; nt = no result given; + = active, no number. Only some compounds are listed: those with a hit (about 21% of all), similar ones and a draw of the others. Unless noted, calls come from the whole dose curve; as a rule, active = well fitted inhibition curve with a large enough effect; inconclusive = small, poorly fitted or top-dose-only effect, or another doubt; inactive = no such curve, though single readings can be large or run the other way.

SMILES	SARS PLP yeast	Pf growth 48h	Shiga inhibitor	Cycloheximide cs	Pf growth 96h	NS1 inh
CCCNC(=O)C12CCC(C)(C(=O)C1Br)C2(C)C (stereo unspecified)	-27%	11%	-7	-6	-6%	2%
N/C(=N\OC(=O)COc1ccc(Cl)cc1Br)c1ccncc1	-3%	i	137*	64*	108%	0%
C#Cc1ccc([C@H]2C=C(C(=O)N3CCN(Cc4ccc5c(c4)OCO5)CC3)O[C@@H](OCC)[C@@H]2CCCO)cc1	0%	4.1µM*	-4	1	4.1µM*	-10%
O=C(Nc1ccc(F)cc1)C1CC2CCC1C2 (stereo unspecified)	0%	6%	18	18	?	-4%
Cc1ccc(S(=O)(=O)N(C)Cc2cc3cc(C)ccc3[nH]c2=O)cc1	7%	-12%	-4	-2	?	14%
COc1ccc(S(=O)(=O)N2CCc3ccccc3C2)cc1	0%	0%	15	8	-14%	-7%
CCCOC(=O)c1ccc(Oc2c(-c3ccc(OCC)cc3O)n[nH]c2C)cc1	-13%	5.2µM*	-18	7	-8%	-88%
CCN(CC)c1ccc(CNc2nc3ccccc3n2C)cc1	0%	7%	44*	8	16%	0%
CCOC(=O)c1c(OCCO)nn(-c2ccc(Cl)cc2)c1N	2%	20%	-3	-4	-7%	nt
O=C(c1ccc(CS(=O)(=O)c2ccccc2)o1)N1CCOCC1	4%	nt	16	6	12µM*	-12%
O=C(CC(Cc1ccccc1)C(=O)O)Nc1ccc(F)cc1 (stereo unspecified)	8%	-16%	-7	-3	2.3µM*	-2%
O=S(=O)(c1ccccc1)c1ncc(C(F)(F)F)cc1O	-2%	14%	-7	-5	1%	nt
CCOc1cccc(/C=N/NC(=S)Nc2ccccc2[N+](=O)[O-])c1O	6%	-50%	154*	38*	?	9%
CC(=O)N/C(=N\OCc1ccccc1Cl)c1nonc1NC(C)=O	-3%	7%	-8	1	?	-8%
COc1ccc(N(C(=O)c2cccc(OC)c2OC)C2C=CS(=O)(=O)C2)cc1 (stereo unspecified)	2%	35%	-13	8	2.3µM*	-9%
COc1ccc(NC(=S)Nc2cccc([N+](=O)[O-])c2)cc1	-6%	15%	-4	8	78%	6%
C/C(=N\Nc1nc(C(C)(C)C)cs1)c1ccccc1	-8%	26%	135*	57*	-15%	-5%
NC(=S)N/N=C1\CCOc2ccc(F)cc21	-1%	?	-13	7	?	11%
COc1ccc(C2C(C(=O)O)CC(=O)N2c2ccc(OC)cc2)cc1 (stereo unspecified)	-2%	4%	1	-1	?	4%
CCn1nc(C)c(CNCc2cn[nH]c2-c2cc3ccccc3o2)c1C	-2%	-7%	0	1	1%	3%
OC(CNC1CCCCCC1)COc1cccc2ccccc12 (stereo unspecified)	0%	1.7µM*	-9	-4	2.1µM*	-2%
CC(C)C(NC(=O)c1ccco1)C(=O)NCC(c1ccco1)N1CCCCC1 (stereo unspecified)	-2%	?	16	0	2.1µM*	-13%
CCOc1ccc(S(=O)(=O)N2CN(c3cccc(C(C)=O)c3)c3nc4ccccc4nc32)cc1	2%	nt	nt	nt	nt	nt
Cc1cc(NC(=O)CSc2nc3ccccc3[nH]2)n(-c2ccccc2)n1	1%	1.9µM*	17	-2	4.7µM*	2%
N#Cc1c(NC(=O)CSc2nnc(-c3ccccc3)o2)sc2c1CCCC2	-7%	?	52*	16*	0%	4%
SMILES	SARS PLP yeast	Pf growth 48h	Shiga inhibitor	Cycloheximide cs	Pf growth 96h	NS1 inh
CC(C(=O)NC1CCCCC1)N(Cc1ccc(F)cc1)C(=O)c1snc(C(N)=O)c1N (stereo unspecified)	2%	?	-11	-8	-11%	-4%
Cc1cccc(CNC(=O)Cc2csc3ccccc23)c1	nt	nt	75*	63*	nt	nt
COc1ccc(CC(=O)Nc2c(C(N)=O)oc3ccccc23)cc1OC	nt	-8%	14	-4	-1%	0%
O=C(c1ccncc1)c1ccc(NC(=O)c2cccs2)cc1	-6%	-11%	148*	29*	?	nt
O=C(Nc1nc(-c2nc3ccccc3s2)cs1)c1ccc(S(=O)(=O)N2CCOCC2)cc1	-4%	16%	45	31	16%	-11%
O=c1cc(-c2ccccc2)[nH]c2nc3ccccc3n12	-17%	?	64*	40*	?	-52%
CCn1c(SCC(=O)N2CCc3ccccc32)nnc1-c1ccco1	6%	-14%	-6	-3	?	-10%
COc1ccc(-c2ccc(OC)c(C3C4C=CCC(C)C4C(=O)N3Cc3ccccc3)c2)cc1 (stereo unspecified)	nt	nt	-9	10	nt	nt
CN1CCN(C(=O)C2CCC(=O)N(CCc3cccc(F)c3)C2)CC1 (stereo unspecified)	?	?	-6	0	9.3µM*	29%
Cc1ccccc1C1=NCC(=O)N(CC(=O)N2CCCCC2)c2sc(C)c(C)c21	0%	?	9	-2	13µM*	-19%
COCC1CCN(C(=O)c2cc(COc3ccc(C)c(C)c3)on2)C1 (stereo unspecified)	-7%	5%	12	10	?	-31%
NC(=O)c1ccc(NC(=O)COC(=O)c2ccc3ccccc3n2)cc1	-2%	nt	nt	nt	nt	nt
Cc1ccc(N=Nc2c(O)c(S(=O)(=O)O)cc3cc(S(=O)(=O)O)ccc23)c(C)c1	nt	nt	nt	nt	nt	-3%
COc1ccc(NC(=O)Cn2c(CCC(=O)O)ccc2-c2ccc(C)cc2)cc1	25%	12%	10	1	?	nt
Cc1cc(C)nc(SC/C=C/c2ccccc2)n1	-1%	20%	nt	23*	42%	-46%
COc1ccc(-n2ncc3c(NCCN4CCOCC4)ncnc32)cc1	-8%	nt	47*	34*	103%	-1%
COc1ccc(Cl)cc1NC(=O)CC1S/C(=N/N=C2CCCCCC2)NC1=O (stereo unspecified)	-3%	?	7	7	13µM*	?
COCCNC(=O)CN(c1cc(Cl)ccc1OC)S(=O)(=O)c1ccc(C)c([N+](=O)[O-])c1	0%	?	6	-3	400%	0%
Cc1cccc(C)c1NC(=O)CCCn1nc(C)c2c(C)n(-c3ccccc3)nc2c1=O	2%	-16%	-2	-1	12µM*	8%
CC1CC=CC2C1C(=O)N(Cc1ccccc1)C2c1ccc(-c2ccc(F)cc2)cc1F (stereo unspecified)	nt	nt	15	-4	nt	nt
CCOC(=O)c1c(NC(=O)CN2C(=O)NC(C)(c3ccc(Cl)cc3)C2=O)sc(C(=O)NC)c1C (stereo unspecified)	8%	8.3µM*	-1	1	4.7µM*	14%
